Measurements published in PubChem BioAssay (Tox21).
Calls of active or inactive are those of the source. Calls come from the whole dose curve; as a rule, active = well fitted curve in the direction sought with a large enough effect in the repeat runs; inconclusive = weak or mixed curves; inactive = flat fitted curve, though single readings scatter.

Experiment: qHTS assay to test for compound auto fluorescence at 590 nm (red) in HepG2 cells (AID 720674)
Settings: HepG2 autofluorescence, red 540/590 nm, 1 h; series mostly up to 46 µM; fluorescence, relative to Rose Bengal: at the top concentration
Text: U.S. Tox21 Program National Center for Advancing Translational Sciences [NCATS] NIH Chemical Genomics Center [NCGC] U.S. Environmental Protection Agency [EPA] National Institutes of Environmental Health Sciences [NIEHS] National Toxicology Program [NTP] U.S. Food and Drug Administration [FDA] Tox21 Assay Overview: Compound auto fluorescence often interferes with screening of the compound library against various biological targets and signaling pathways. Some of these compounds may have fluorophoric properties. Such properties may interfere with the assay outputs resulting in false positives and/or negatives. To decrease such complications and ensure the compound activities are relevant in terms of biological response, the Tox21 10K compound library was screened for auto fluorescence. From the fluorophores used as reporter signals in our screening assays, the auto fluorescence equivalencies of compounds against three fluorophores have been evaluated: Triamterene, Fluorescein and Rose Bengal sodium for blue, green and red fluorescence, respectively. The fluorescence intensities were measured using Excitation/Emission wavelengths at 405/460nm, 485/535nm and 540/590nm for blue, green and red labels, respectively. This assay includes the red fluorescence data.
Tox21 Assay Protocol Summary: 2,000 HepG2 cells in 5 uL of culture medium (MEM containing 10% FBS) per well were dispensed into black wall/clear bottom 1536-well plates using a Multidrop Combi Dispenser (ThermoFisher Scientific, Waltham, MA). The assay plates were incubated overnight at 37 C to allow cell attachment to the well bottom, followed by the transfer of 23 nL compound or DMSO vehicle by a pintool work station (Kalypsys , San Diego, CA). After the assay plates were incubated for 1 hr at 37 C and 5% CO2, fluorescence intensities in the assay plates were measured by an Envision (PerkinElmer, Shelton, CT) plate reader using three labels for measuring blue, green and red fluorescence at […] 460, 535 and 590 nm respectively.
% is set by controls: 0 for no effect and ±100 for the full control effect.

Structure (SMILES)	fluorescence, relative to Rose Bengal	outcome
CCCC(=O)OC(C(Cl)(Cl)Cl)P(=O)(OC)OC (stereo not given)	0.313% (inactive)	–
Cc1ccccc1-n1c(C)nc2ccccc2c1=O	–	inactive
Cc1cc(C(C)(C)c2ccc(O)c(C)c2)ccc1O	0.132% [at 91.3 µM] (inactive)	–
CCN1C[C@]2(COC)[C@H](O)C[C@H](OC)[C@@]34[C@@H]5C[C@@]6(O)[C@H](OC(=O)c7ccccc7)[C@@H]5[C@@](OC(C)=O)([C@@H]([C@H](OC)[C@H]23)[C@@H]14)[C@@H](O)[C@@H]6OC	0.0166% (inactive)	–
O=C1CCO1	0.414% (inactive)	–
C1CN(P2(N3CC3)=NP(N3CC3)(N3CC3)=NP(N3CC3)(N3CC3)=N2)CCO1 (stereo not given)	0.0044% (inactive)	–
CCCCc1ccc(C(=O)O)nc1	0.424% (inactive)	–
COC(=O)[C@]12CCC(C)(C)C[C@H]1[C@H]1C(=O)C=C3[C@@]4(C)C=C(C#N)C(=O)C(C)(C)[C@@H]4CC[C@@]3(C)[C@]1(C)CC2	0.152% (inactive)	–
NC(=O)CN1CC(O)CC1=O (stereo not given)	-0.0437% (inactive)	–
COC(COC(N)=O)C1=C(N2CC2)C(=O)C(C)=C(N2CC2)C1=O (stereo not given)	0.186% (inactive)	–
OCC(c1ccc(Cl)cc1)c1ccc(Cl)cc1	0.0641% [at 91.3 µM] (inactive)	–
CN[C@@H](C)Cc1ccccc1	-0.291% [at 91.3 µM] (inactive)	–
C[C@@H]1[C@@H]2Cc3ccc(O)cc3[C@@]1(C)CCN2CCc1ccccc1	-0.0611% [at 91.3 µM] (inactive)	–
CC[N+](C)(CC)CCOC(=O)C(O)(c1ccccc1)c1ccccc1	-0.507% (inactive)	–
CNc1ccc(C(=O)CC(O)CCC(C)C2OC(=O)CC(O)CC(=O)CC(O)CC(O)CC(O)CC(O)CC3(O)CC(O)C(C(=O)OC)C(CC(O[C@@H]4O[C@H](C)[C@@H](O)[C@H](N)[C@@H]4O)/C=C/C=C/C=C/C=C/C=C/C=C/C=C/C2C)O3)cc1 (stereo not given in full)	0.126% (inactive)	–
c1ccc2c(c1)Sc1ccccc1N2CC1CN2CCC1CC2 (stereo not given)	0.391% (inactive)	–
Clc1ccccc1-c1ccccc1Cl	-0.0663% [at 95.7 µM] (inactive)	–
C[C@@H]1[C@@H]2Cc3ccc(O)cc3[C@@]1(C)CCN2CC1CC1	-0.106% (inactive)	–
CC(=O)Oc1ccc2c3c1O[C@H]1[C@@H](OC(C)=O)C=C[C@H]4[C@@H](C2)N(C)CC[C@@]341	–	inactive
O[C@H]1[C@H]2[C@H](O)CCCN2C[C@H]1O	-1.01% (inactive)	–

Structure (SMILES)	fluorescence, relative to Rose Bengal	outcome
CCCCC[C@@H](O)C1C(=O)OC(C)[C@H](O)/C=C/C=C/C=C/C=C/C=C(\C)C(O)C(O)C(O)C[C@H](O)C[C@H](O)C[C@H](O)C[C@H](O)C[C@@H]1O (stereo not given in full)	–	inactive
C#CC(C)(O)CC (stereo not given)	0.271% (inactive)	–
C=CCN(C1=NCCN1)c1c(Cl)cccc1Cl	-0.0971% (inactive)	–
C[C@H]1CC[C@]2(NC1)O[C@H]1C[C@H]3[C@@H]4CC[C@H]5C[C@@H](O[C@@H]6O[C@H](CO)[C@H](O[C@@H]7O[C@H](CO)[C@@H](O)[C@H](O[C@@H]8OC[C@@H](O)[C@H](O)[C@H]8O)[C@H]7O[C@@H]7O[C@H](CO)[C@@H](O)[C@H](O)[C@H]7O)[C@H](O)[C@H]6O)CC[C@]5(C)[C@H]4CC[C@]3(C)[C@H]1[C@@H]2C	-0.252% (inactive)	–
O=C1CCCCC1CN1CCCCC1 (stereo not given)	-0.0124% (inactive)	–
CC(C)CCC(=O)O[C@H]1CC[C@H]2[C@@H]3CCC4=CC(=O)CC[C@]4(C)[C@H]3CC[C@]12C	-0.185% (inactive)	–
CC(N)Cc1ccc(O)cc1 (stereo not given)	0.776% (inactive)	–
CCCCCCC(=O)O[C@H]1CC[C@H]2[C@@H]3CC[C@H]4CC(=O)C=C(C)[C@]4(C)[C@H]3CC[C@]12C	0.192% (inactive)	–
COc1cc(C[C@H](C)N)c(OC)cc1C	0.247% [at 95.7 µM] (inactive)	–
CO/C=C(/C(=O)OC)c1ccccc1Oc1cc(Oc2ccccc2C#N)ncn1	-0.29% [at 91.3 µM] (inactive)	–
O=C1C[C@@H]2OCC=C3CN4CC[C@]56c7ccccc7N1[C@H]5[C@H]2[C@H]3C[C@H]46 (tested in a mixture with another compound)	–	inactive
CN1[C@@H]2CC[C@H]1CC(OC1c3ccccc3CCc3ccccc31)C2 (stereo not given in full)	0.0226% [at 18.6 µM] (inactive)	–
C=CCN1CC[C@]23c4c5ccc(O)c4O[C@H]2[C@@H](O)C=C[C@H]3[C@H]1C5	-0.613% (inactive)	–
CN=C1CN(O)C(c2ccccc2)=c2cc(Cl)ccc2=N1	–	inactive
O=P(O)(O)C(Cl)(Cl)P(=O)(O)O	-0.369% (inactive)	–
CCCSc1cc(OC)c(CCN)cc1OC	0.161% [at 95.7 µM] (inactive)	–
CN[C@]1(c2ccccc2Cl)CCCCC1=O	-0.583% (inactive)	–
CCCC(C)C1(CC)C(=O)NC(=O)NC1=O (stereo not given)	0.133% (inactive)	–
CCC1(CC)C(=O)NC(=O)N(C)C1=O	-0.221% (inactive)	–
O=C1C=C2C=C[C@@H]3C[C@@]2(O1)[C@H]1CCCCN31	-0.18% (inactive)	–
